# Laboratory results: PubChem BioAssay
# Active and inactive are the calls of the source.
# What was measured:
# [1] = small molecules captured by biotinylated probe aFSTL3 – biochemical, small-molecule microarray, fluorescence 635/667, stem cell growth factor project, primary screen (AID 1064); details: higher = more signal;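 note: measures binding of the biotinylated anti-FSTL3 antibody to printed compounds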
# [2] = binders from COS7 lysate, DM2A8 probe, primary screen, torsin A project, cell lysate, small-molecule microarray, fluorescence 635/667 (AID 1065); details: higher = more signal, COS7 lysate expressing mutant human TOR1A
# [3] = small molecules captured by biotinylated probe aFGF2 – biochemical, small-molecule microarray, fluorescence 635/667, stem cell growth factor project, primary screen (AID 1067); details: higher = more signal;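 note: measures binding of biotinylated aFGF2 protein to printed compounds on slides; z-score merges feature fluorescence and signal-to-noise across triplicate slides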
# [4] = small molecules captured by biotinylated probe aFGF10 – biochemical, small-molecule microarray, fluorescence 635/667, stem cell growth factor project, primary screen (AID 1071); details: higher = more signal;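 note: score merges 667 nm spot intensity and signal to noise from triplicate slides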
# [5] = target: Neurogenic locus notch homolog protein 2 (Homo sapiens) (UniProt Q04721); assay: small molecules binding Notch2 protein – biochemical, small-molecule microarray, 635 nm fluorescence, stem cell growth factors, primary screen (AID 1073); details: higher = more signal
# Neurogenic locus notch homolog protein 2 (Homo sapiens), sequence (Q04721 whole entry, looked up, canonical isoform): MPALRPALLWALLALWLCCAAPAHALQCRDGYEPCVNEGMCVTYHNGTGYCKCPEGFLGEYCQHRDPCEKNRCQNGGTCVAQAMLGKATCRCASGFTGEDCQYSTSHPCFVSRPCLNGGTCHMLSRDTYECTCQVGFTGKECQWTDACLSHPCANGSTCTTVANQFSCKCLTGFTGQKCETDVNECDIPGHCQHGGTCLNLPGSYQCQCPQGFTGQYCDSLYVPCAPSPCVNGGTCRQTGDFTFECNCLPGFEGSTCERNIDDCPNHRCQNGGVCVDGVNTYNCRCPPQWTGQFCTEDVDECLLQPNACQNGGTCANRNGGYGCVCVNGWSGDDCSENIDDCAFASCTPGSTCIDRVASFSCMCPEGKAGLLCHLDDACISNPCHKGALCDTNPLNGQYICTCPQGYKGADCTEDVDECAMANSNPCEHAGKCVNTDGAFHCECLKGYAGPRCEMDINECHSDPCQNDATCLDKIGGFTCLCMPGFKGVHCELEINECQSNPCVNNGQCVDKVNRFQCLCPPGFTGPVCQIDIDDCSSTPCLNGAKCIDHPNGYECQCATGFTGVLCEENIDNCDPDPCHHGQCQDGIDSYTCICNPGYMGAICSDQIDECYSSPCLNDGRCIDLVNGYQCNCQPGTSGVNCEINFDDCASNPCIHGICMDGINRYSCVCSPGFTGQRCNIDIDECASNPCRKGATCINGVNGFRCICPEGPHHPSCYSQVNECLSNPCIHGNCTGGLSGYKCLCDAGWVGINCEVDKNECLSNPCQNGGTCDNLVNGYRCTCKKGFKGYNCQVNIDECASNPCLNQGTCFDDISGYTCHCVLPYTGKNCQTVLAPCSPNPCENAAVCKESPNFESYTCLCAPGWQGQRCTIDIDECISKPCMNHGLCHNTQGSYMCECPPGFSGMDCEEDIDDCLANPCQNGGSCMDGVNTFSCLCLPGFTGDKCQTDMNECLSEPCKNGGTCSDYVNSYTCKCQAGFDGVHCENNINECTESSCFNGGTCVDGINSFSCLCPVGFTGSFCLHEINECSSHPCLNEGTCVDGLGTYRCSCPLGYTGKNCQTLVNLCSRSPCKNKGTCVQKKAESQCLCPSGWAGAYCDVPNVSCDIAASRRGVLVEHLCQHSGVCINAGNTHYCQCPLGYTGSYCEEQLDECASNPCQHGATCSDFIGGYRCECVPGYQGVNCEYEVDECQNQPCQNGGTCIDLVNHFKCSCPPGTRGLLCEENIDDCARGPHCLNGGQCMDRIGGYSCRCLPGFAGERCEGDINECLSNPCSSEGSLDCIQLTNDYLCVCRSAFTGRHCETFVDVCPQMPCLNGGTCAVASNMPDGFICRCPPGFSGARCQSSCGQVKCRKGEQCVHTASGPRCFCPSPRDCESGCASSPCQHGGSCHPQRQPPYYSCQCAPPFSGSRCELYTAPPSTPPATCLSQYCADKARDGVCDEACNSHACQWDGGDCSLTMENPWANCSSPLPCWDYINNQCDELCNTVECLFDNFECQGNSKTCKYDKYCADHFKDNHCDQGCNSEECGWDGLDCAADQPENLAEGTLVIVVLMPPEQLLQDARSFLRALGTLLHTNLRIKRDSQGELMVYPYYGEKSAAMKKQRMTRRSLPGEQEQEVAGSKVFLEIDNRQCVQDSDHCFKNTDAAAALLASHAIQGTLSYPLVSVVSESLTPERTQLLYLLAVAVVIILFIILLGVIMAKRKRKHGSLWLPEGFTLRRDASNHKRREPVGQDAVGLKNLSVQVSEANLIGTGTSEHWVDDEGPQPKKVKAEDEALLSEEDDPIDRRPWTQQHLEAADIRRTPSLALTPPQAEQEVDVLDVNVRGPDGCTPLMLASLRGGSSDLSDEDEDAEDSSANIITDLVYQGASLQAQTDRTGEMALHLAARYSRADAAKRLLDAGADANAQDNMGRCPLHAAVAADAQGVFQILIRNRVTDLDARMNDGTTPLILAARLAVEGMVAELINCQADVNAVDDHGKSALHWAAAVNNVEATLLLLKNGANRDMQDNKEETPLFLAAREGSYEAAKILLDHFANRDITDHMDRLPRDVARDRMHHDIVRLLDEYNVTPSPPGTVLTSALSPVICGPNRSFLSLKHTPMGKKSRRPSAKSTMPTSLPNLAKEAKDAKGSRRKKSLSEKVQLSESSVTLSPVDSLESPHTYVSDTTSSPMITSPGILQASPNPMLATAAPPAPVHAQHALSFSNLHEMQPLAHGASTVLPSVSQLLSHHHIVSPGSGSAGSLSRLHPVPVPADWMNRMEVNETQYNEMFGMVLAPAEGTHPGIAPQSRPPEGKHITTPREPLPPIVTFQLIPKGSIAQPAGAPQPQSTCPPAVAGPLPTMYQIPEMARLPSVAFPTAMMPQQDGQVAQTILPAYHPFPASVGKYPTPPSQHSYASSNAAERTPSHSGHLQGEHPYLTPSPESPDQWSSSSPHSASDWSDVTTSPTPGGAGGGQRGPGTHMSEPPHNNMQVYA
# [6] = target: Pro-neuregulin-1, membrane-bound isoform (Homo sapiens) (UniProt Q02297); assay: small molecules binding neuregulin-1 protein – biochemical, small-molecule microarray, fluorescence 635/667, psychiatric disease protein project, primary screen (AID 1075); details: NRG1 binding, 635 nm fluorescence, higher = more signal;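 note: score combines 667 nm spot fluorescence with signal to noise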
# Pro-neuregulin-1, membrane-bound isoform (Homo sapiens), sequence (Q02297 whole entry, looked up, the tested form may be a part, canonical isoform): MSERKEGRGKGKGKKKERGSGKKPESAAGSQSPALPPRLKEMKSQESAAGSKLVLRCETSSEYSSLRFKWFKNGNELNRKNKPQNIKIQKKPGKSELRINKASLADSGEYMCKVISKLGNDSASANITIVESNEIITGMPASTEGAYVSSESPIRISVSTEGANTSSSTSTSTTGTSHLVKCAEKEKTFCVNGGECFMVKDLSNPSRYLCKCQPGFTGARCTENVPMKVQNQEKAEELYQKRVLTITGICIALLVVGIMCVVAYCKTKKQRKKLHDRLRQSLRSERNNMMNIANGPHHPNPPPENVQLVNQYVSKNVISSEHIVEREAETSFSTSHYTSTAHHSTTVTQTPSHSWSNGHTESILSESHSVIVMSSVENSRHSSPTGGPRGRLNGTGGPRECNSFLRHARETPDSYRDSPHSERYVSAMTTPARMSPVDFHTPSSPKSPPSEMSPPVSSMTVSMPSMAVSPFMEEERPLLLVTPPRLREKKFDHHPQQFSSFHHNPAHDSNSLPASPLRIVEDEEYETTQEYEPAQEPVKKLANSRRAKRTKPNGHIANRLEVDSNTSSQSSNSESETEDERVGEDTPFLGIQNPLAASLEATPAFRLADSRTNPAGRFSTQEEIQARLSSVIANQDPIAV
# [7] = system: Neuregulin-1 EGF-like domain; assay: small molecules binding NRG1 EGF domain – biochemical, small-molecule microarray, 635 nm fluorescence, primary screen (AID 1081); details: higher = more signal;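 note: binding of the protein to compounds printed on small-molecule microarray slides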
# [8] = FRG1 expression reporter modulators in myotubes – cell-based, C2C12 myotubes, firefly/Renilla luciferase, luminescence, FRG1 inhibition for FSHD, primary screen (AID 1084); details: FRG1 promoter luciferase, higher = more signal, called active from +8 up or from −8 down
# [9] = small molecules captured by biotinylated probe aFST – biochemical, small-molecule microarray, fluorescence 635/667, stem cell growth factor project, primary screen (AID 1086); details: higher = more signal;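 note: score merges 667 nm fluorescence with signal-to-noise of each printed compound spot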
# [10] = binders of probe aHhip on microarray, primary screen, stem cell growth factor project, biochemical, small-molecule microarray, fluorescence 635/667 (AID 1087); details: higher = more signal;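 note: score merges spot fluorescence at 667nm with spot signal to noise ratio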
# [11] = system: PRMT1 (protein arginine N-methyltransferase 1); assay: small molecules binding arginine methyltransferase PRMT1 – biochemical, small-molecule microarray, 635 nm fluorescence, primary screen (AID 1088); details: higher = more signal;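 note: binding of Prmt1 protein to compounds spotted on small-molecule microarray slides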
# [12] = growth effects on S. cerevisiae YJM789 – YJM789 clinical isolate, OD600, 24 h, basal, primary screen (AID 1089); details: higher = more signal, called active from +8 up or from −8 down;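 note: growth of clinical yeast isolate S. cerevisiae YJM 789 seeded 1000 cells per well; test concentration not given here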
# [13] = S. pombe growth modifiers, basal conditions – strain 972, OD600, 24 h, no modulator, primary screen (AID 1090);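 note: basal condition with compound alone and no growth modifier present; test concentration not given here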; details: S. pombe 972 growth, higher = more signal, called active from +8 up or from −8 down
# [14] = budding yeast growth modifiers under rapamycin – strain BY4716, OD600, 96 h, primary screen (AID 1091); note: test concentration not given here; details: S. cerevisiae BY4716 + rapamycin, higher = more signal, called active from +8 up or from −8 down
# [15] = target: Torsin-1A-interacting protein 2 (Homo sapiens) (UniProt Q8NFQ8); assay: small molecules binding lysate-expressed LULL1 – cell lysate, human LULL1 lysate, 635/667 nm fluorescence, primary screen (AID 1092); details: small-molecule microarray, hLULL1 lysate binding, 635 nm fluorescence; higher = more signal;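 note: probe is lysate of COS7 cells overexpressing human LULL1; score merges per-feature 667 nm fluorescence with signal-to-noise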
# Torsin-1A-interacting protein 2 (Homo sapiens), sequence (Q8NFQ8 whole entry, looked up): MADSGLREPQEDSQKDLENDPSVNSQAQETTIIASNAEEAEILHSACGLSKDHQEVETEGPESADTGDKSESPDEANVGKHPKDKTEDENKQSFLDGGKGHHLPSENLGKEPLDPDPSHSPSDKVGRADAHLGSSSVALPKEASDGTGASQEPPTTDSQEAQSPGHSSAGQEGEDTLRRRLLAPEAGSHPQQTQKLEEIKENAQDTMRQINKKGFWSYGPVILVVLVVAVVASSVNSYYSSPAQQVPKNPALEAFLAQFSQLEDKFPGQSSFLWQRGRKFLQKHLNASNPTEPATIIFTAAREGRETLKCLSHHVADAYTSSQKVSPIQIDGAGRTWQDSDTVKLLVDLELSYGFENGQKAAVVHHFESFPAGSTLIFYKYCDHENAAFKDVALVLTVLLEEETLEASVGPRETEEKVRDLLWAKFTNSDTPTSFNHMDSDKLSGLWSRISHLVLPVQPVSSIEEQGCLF
# [16] = optical density change of DRC41 E. coli – strain DRC41, OD650, 24 h, E. coli filamentation project, primary screen (AID 1093);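 note: MC1000 strain lacking acrAB efflux and sulA so SOS filamentation is blocked; test concentration not given here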; details: E. coli DRC41 growth, higher = more signal, called active from +8 up or from −8 down
# [17] = probe aLefty2 binding to arrayed compounds – biochemical, biotinylated probe, 635/667 nm fluorescence, primary screen (AID 1094); details: small-molecule microarray, higher = more signal;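 note: score merges spot fluorescence near 667 nm with spot signal-to-noise ratio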
# [18] = system: Noggin (protein binding on small-molecule microarray); assay: small molecules binding Noggin protein – biochemical, 635/667 nm fluorescence, primary screen (AID 1095); details: 635 nm fluorescence, higher = more signal;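 note: score merges 667 nm feature fluorescence with signal to noise over triplicate slides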
# [19] = target: Neurogenic locus notch homolog protein 3 (Homo sapiens) (UniProt Q9UM47); assay: small molecules binding NOTCH3 protein – biochemical, 635/667 nm fluorescence, primary screen (AID 1096); details: small-molecule microarray, 635 nm fluorescence, higher = more signal
# [20] = probe aEGFR binding to arrayed compounds – biochemical, biotinylated probe, 635/667 nm fluorescence, primary screen (AID 1097); details: small-molecule microarray, higher = more signal;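 note: probe is a biotinylated anti-EGFR antibody binding compounds printed on slides; score combines fluorescence near 667 nm and signal to noise of each spot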
Compound,composite z-score [1],composite z-score [2],composite z-score [3],composite z-score [4],composite z-score [5],composite z-score [6],composite z-score [7],z-score [8],composite z-score [9],composite z-score [10],composite z-score [11],z-score [12],z-score [13],z-score [14],composite z-score [15],z-score [16],composite z-score [17],composite z-score [18],composite z-score [19],composite z-score [20]
O=C1C2C=CC(C(O)c3ccccc3)N(Nc3ccccc3F)C2C(=O)N1c1ccccc1 (stereo not given),-0.283,0.932,0.0248,0.373,0.99,0.801,0.834,-2.14 (inactive),0.444,-0.191,0.101,0.181 (inactive),0.815 (inactive),0.285 (inactive),2.61,-0.106 (inactive),-0.0381,-0.0199,0.023,-0.067
C=CCC(OC(C)=O)[C@@H]1[C@@H](N(Cc2cc3ccccc3o2)C(=O)c2ccc(-c3ccccc3)cc2)c2cc(OCCCO)ccc2N1C(=O)c1ccc2ccccc2c1 (stereo not given in full),-0.0256,-0.262,0.0405,-0.0863,0.251,0.0445,-0.341,-3.52 (inactive),0.679,-0.214,0.0279,0.271 (inactive),0.314 (inactive),1.03 (inactive),1.1,-0.704 (inactive),-0.0485,0.228,0.391,-0.0981
C[N+](C)(C)CCCCCCNC(=O)[C@H]1C[C@H]2C(=O)N[C@@H](Cc3ccccc3)C(=O)N2[C@H]1c1ccc(O)cc1,0.18,0.375,-0.0853,0.316,0.224,0.736,1.21,2.26 (inactive),-0.0859,0.0373,1.53,-0.327 (inactive),0.162 (inactive),0.0818 (inactive),2.56,0.441 (inactive),-0.0769,1.18,0.98,-0.136
O=C(NCc1ccccc1)[C@@H]1c2ccccc2C(=O)N(Cc2ccccc2C(F)(F)F)[C@H]1c1ccc(CO)cc1,-0.234,0.55,-0.0451,-0.0459,-0.927,0.48,1.25,-3.23 (inactive),-0.428,-0.293,1.45,0.397 (inactive),0.234 (inactive),-0.0066 (inactive),1.83,0.479 (inactive),-0.179,-0.483,-0.0406,-0.212
O=C1C2C=CC(C(O)c3ccc(F)cc3)N(n3cnnc3)C2C(=O)N1Cc1ccccc1 (stereo not given),0.352,-0.131,-0.12,-0.201,-0.0052,0.439,-0.191,0.594 (inactive),0.19,-0.282,-0.301,0.271 (inactive),0.767 (inactive),-0.1 (inactive),1.05,-0.997 (inactive),0.0137,-0.685,-0.874,-0.208
CC(C)(C)OC(=O)CC[C@]1(C(=O)NCC(O)CO)N=C(c2ccc(OCCCO)cc2)O[C@H]1c1ccccc1 (stereo not given in full),1.07,1.58,-0.0099,0.391,0.493,0.866,1.33,0.974 (inactive),0.36,-0.323,-0.362,-0.866 (inactive),-0.956 (inactive),-0.744 (inactive),3.45,1.91 (inactive),0.0424,-0.837,-0.89,0.109
CCCC[C@@H]1C[C@H]1[C@@H](NC(=O)c1ccccc1)c1ccc(C(F)(F)F)cc1,0.79,-1.02,-0.0908,-0.333,-0.601,-0.612,-0.521,-0.858 (inactive),0.0249,-0.175,-0.914,0.82 (inactive),0.987 (inactive),0.151 (inactive),-0.962,-0.582 (inactive),0.161,0.337,-0.769,-0.15
CCC[C@@H]1C[C@@]1(CCC)[C@@H](NC(=O)OCc1ccccc1)c1ccc(-c2ccccc2)cc1,0.49,-0.602,0.0572,-0.68,-0.527,-0.271,-0.76,-1.93 (inactive),-0.294,3.09,-0.936,-0.979 (inactive),-15.5 (active),-0.0091 (inactive),0.543,0.0945 (inactive),0.239,-0.0553,-0.621,-0.186
CC(c1ccccc1)C(O)C1C=CC2C(=O)N(c3ccccc3)C(=O)C2N1Nc1ccc([N+](=O)[O-])cc1 (stereo not given),-0.263,0.031,-0.0265,0.772,1.62,1.58,1.11,-1.32 (inactive),0.745,-0.166,1.07,0.197 (inactive),1.58 (inactive),1.78 (inactive),3.55,0.1 (inactive),0.0249,0.361,1.09,-0.027
CO[C@]12C=C(Br)[C@@H](C[C@@H]1c1cccc(C)c1)[C@@]1(CO1)C2=O,-0.233,0.0322,-0.0718,0.211,-0.217,0.518,0.0046,1.22 (inactive),-0.221,-0.0708,0.435,-0.354 (inactive),-5.17 (inactive),-1.67 (inactive),0.469,-0.0461 (inactive),-0.145,0.569,0.537,-0.115
COc1cc2c(cc1OC)CN(C(=O)[C@@H]1[C@H]3C(=O)O[C@H](c4ccccc4)[C@H](c4ccccc4)N3[C@H](c3ccc(OCCO)cc3)[C@@]13C(=O)Nc1ccccc13)CC2,-0.164,0.562,0.0373,1.01,1.16,1.42,1.23,2.03 (inactive),0.29,0.0139,1.54,3.17 (inactive),1.16 (inactive),5.44 (inactive),3,0.761 (inactive),-0.126,1.32,1.15,0.134
COC(=O)c1c(CC[C@@H](CO)NC(=O)N2CCC[C@H]2Cn2cc(Cc3ccccc3)nn2)oc(C(C)=O)c1C(=O)OC,-0.506,0.268,-0.0759,0.325,0.0554,0.638,1.12,0.0223 (inactive),0.22,0.2,1.28,0.102 (inactive),-0.279 (inactive),-1.45 (inactive),3.14,-0.0178 (inactive),-0.147,0.387,0.524,-0.111
CC(CO)N1C(=O)[C@@H]2[C@H]3C(=O)OCC=C[C@H]3OC23C=CCN(CCN2CCOCC2)C(=O)[C@@H]13 (stereo not given in full),-0.979,-0.0708,-0.203,-0.362,-0.256,-0.718,0.284,1.03 (inactive),-0.0558,-0.539,0.658,-0.792 (inactive),-0.968 (inactive),-0.268 (inactive),-0.986,-0.909 (inactive),-0.33,0.169,0.0282,-0.0828
N#Cc1ccc(C(O)C2C=CC3C(=O)N(c4ccccc4)C(=O)C3N2Nc2ccccc2)cc1 (stereo not given),0.396,0.0518,0.129,0.77,1.32,1.19,1.08,-0.627 (inactive),0.833,-0.069,0.0016,0.953 (inactive),-0.145 (inactive),-0.248 (inactive),2.62,0.445 (inactive),0.443,-0.383,0.744,0.104
Cc1ccc(S[C@]2(C(=O)NCC(F)(F)F)CC(=O)N(C3CCCCC3)[C@@H]2c2ccc(CO)cc2I)cc1,-0.203,0.0659,0.0464,0.594,1.18,0.405,1.18,-2.91 (inactive),0.233,0.213,1.54,-0.332 (inactive),-0.692 (inactive),1.23 (inactive),2.82,0.312 (inactive),0.171,0.456,1.14,0.0516
CN1C(=O)C2C=CC(C(O)c3cccc(O)c3)N(Nc3ccccc3)C2C1=O (stereo not given),-0.0512,-0.201,0.0121,0.518,0.768,1.9,1.25,0.737 (inactive),0.495,0.0808,-0.0187,0.637 (inactive),1.62 (inactive),1.1 (inactive),0.684,-0.509 (inactive),0.0004,0.215,0.764,-0.0251
CC1CC/C=C\[C@H]2OC34C=CCN(C(C)C)C(=O)[C@H]3N(CCCCCCO)C(=O)[C@@H]4C2C(=O)O1 (stereo not given in full),0.315,-0.671,-0.143,-0.178,-0.357,1.06,0.147,0.286 (inactive),-0.856,-0.304,-1.25,-1.39 (inactive),-0.482 (inactive),-1.27 (inactive),-1.42,2.5 (inactive),-0.136,-0.705,-0.514,-0.237
COc1ccccc1CN1C(=O)c2ccccc2[C@](Cc2ccccc2I)(C(=O)NCC(F)(F)F)[C@@H]1c1ccc(CO)cc1,0.164,0.847,-0.0454,1.21,0.981,1.51,1.36,-0.719 (inactive),1.37,0.0373,1.55,-0.23 (inactive),-0.503 (inactive),0.0879 (inactive),3.22,-1.13 (inactive),0.126,0.576,0.872,0.0024
CCCCCCCCCCC(O)C1C=CC2C(=O)N(C)C(=O)C2N1Nc1ccc([N+](=O)[O-])cc1[N+](=O)[O-] (stereo not given),-0.222,-0.254,0.0772,0.131,1.55,1.12,0.975,0.262 (inactive),0.839,-0.0994,0.195,0.766 (inactive),0.637 (inactive),1.35 (inactive),3.02,-1.68 (inactive),0.379,-0.894,1.1,0.153
